# From PubChem
# Compounds with a hit are over-represented: about 3.5% of the library has one in this group of screens.
# TEAD-YAP inh – TEAD-YAP interaction inhibition | HEK-TIYL cells, TEAD-Gal4/YAP UAS-luciferase luminescence | inhibition, % at 9.12 µM | 640,000 compounds, 1.4% hits; in the data active = inhibition above about 32%;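 note: 0% = median of test compound wells and 100% = reference inhibitor wells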
# FBW7 act – human FBW7 E3 ligase activation, primary screen; AlphaScreen FBW7–phospho-cyclin E peptide binding, activator screen; Q969H0; AID 1259310; normalized activity (activation), % at 26.1 µM; 650,000 compounds, 0.13% hits; in the data active = normalized activity above about 1.9%;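 note: purified mutant Fbw7 with reduced substrate affinity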
# MITF inh – human MITF inhibition, primary screen. AlphaScreen MITF homodimerization, bead proximity signal. inhibition, % at 2.6 µM. 650,000 compounds, 0.91% hits. AID 1259374; in the data active = inhibition above about 50%;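 note: 0% = vehicle wells with protein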
# GPR151 activ – activators of human GPR151 | Q8TDV0 | PathHunter beta-arrestin GPR151 cells, luminescence | activation, % at 11.2 µM | 650,000 compounds, 1% hits; in the data active = activation above about 4.9%;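 note: 0% = median of compound wells and 100% = cells with positive control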
# Target sequence (Q8TDV0 whole entry, looked up): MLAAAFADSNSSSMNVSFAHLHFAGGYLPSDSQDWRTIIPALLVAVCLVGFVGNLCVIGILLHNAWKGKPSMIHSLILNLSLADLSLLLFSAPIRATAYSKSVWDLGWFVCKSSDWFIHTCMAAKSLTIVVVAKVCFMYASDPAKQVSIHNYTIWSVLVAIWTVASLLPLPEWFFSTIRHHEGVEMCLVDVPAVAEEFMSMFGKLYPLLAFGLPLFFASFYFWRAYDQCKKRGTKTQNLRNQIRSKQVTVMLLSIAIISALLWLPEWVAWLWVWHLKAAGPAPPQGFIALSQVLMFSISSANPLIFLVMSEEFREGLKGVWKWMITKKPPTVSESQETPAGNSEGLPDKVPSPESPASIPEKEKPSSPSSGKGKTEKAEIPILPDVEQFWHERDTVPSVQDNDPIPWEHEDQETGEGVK
# An asterisk follows results filed as active.
SMILES,TEAD-YAP inh,FBW7 act,MITF inh,GPR151 activ
COc1cc2nc(NC(=O)C3=COCCO3)sc2cc1OC,-25.5,0.7,8.1,-6.4
O=C1c2ccccc2C(=O)N1/N=C/c1ccc(O)c(O)c1O,-5.1,-0.5,91.9*,1.1
CC(C)NC(=O)CN(c1ccc(Br)cc1)S(C)(=O)=O,16.4,1.9*,2.9,-0.5
O=C(Cc1ccccc1)Nc1ccc(-c2nc3cccnc3s2)cc1,-17.4,0.0,8.5,-0.1
O=C1Nc2ccccc2/C1=N\N=C\c1ccc(O)c(O)c1O,0.4,-0.4,58.2*,0.4
COc1cc(C2Nc3ccccc3-c3nnc(SC)nc3O2)ccc1OCC(=O)O (stereo unspecified),7.8,-0.1,-7.3,-1.5
CC(=O)Oc1ccccc1C(=O)Nc1cccc(C(F)(F)F)c1,65.0*,0.1,20.3,-0.6
CCOC(=O)c1c(C)[nH]c(C(=O)N/N=C\c2ccccc2Cl)c1C,40.1*,0.0,-7.2,3.1
COc1cccc2c1OC(c1ccccc1Cl)N1N=C(c3ccc(C)o3)CC21 (stereo unspecified),43.7*,0.0,2.8,-0.7
O=C(Cc1c(C(=O)O)[nH]c2ccc(Cl)cc12)Nc1ccc2c(c1)OCO2,-0.6,-0.1,-9.5,-0.1
Cc1[nH]n(-c2ccccc2)c(=O)c1C(=O)c1cccc(F)c1,46.0*,-0.5,-9.1,0.2
Cc1ccc(-n2[nH]c(=O)c(-c3ccccn3)c2C)cc1,51.9*,-0.1,6.8,-5.1
Cc1cc(N2CCN(c3ncccn3)CC2)nc2ccc(NC(=O)c3ccncc3)cc12,47.9*,0.1,6.1,1.1
CCc1cccc(NC(=O)NCc2noc3ccccc23)c1,6.8,0.0,-8.6,1.7
N/C(=N\OC(=O)c1ccc(I)cc1)c1ccc(Cl)cc1,-6.0,0.1,11.5,0.2
CC1CN(CC(=O)NCc2nc(-c3ccccc3)cs2)Cc2ccccc2O1 (stereo unspecified),3.6,0.7,14.6,-0.9
NC(=O)/C=C/C(=O)Nc1cccc(C(F)(F)F)c1,43.3*,0.1,11.1,0.0
CCN1CCOC(CC(=O)Nc2cccc(F)c2)C1=O (stereo unspecified),-16.4,-0.2,-5.7,-0.8
O=C(Nc1nc2c(s1)CN(Cc1ccccc1)CC2)c1ccc2ccccc2c1,32.9*,0.2,4.7,4.3
COc1ccc(OC)c(C(=O)COC(=O)c2cc3ccccc3cc2O)c1,-10.5,0.5,17.0,0.3
O=C(CN1CCC(C(=O)c2ccccc2)CC1)Nc1ccc(Br)cc1,7.2,-0.1,-0.8,-0.8
COc1cc(Nc2nc(NC3CC3)c3ncn(-c4ccsc4)c3n2)cc(OC)c1OC,34.1*,-0.3,2.2,2.4
CCN1CCN(C2CCN(Cc3cc(OC)c(OC)c(OC)c3)CC2)CC1,-3.1,0.1,49.1,-0.9
COc1ccc(C2Nc3ccc(C(=O)c4ccccc4)cc3NC3=C2C(=O)CCC3)cc1 (stereo unspecified),39.0*,-0.1,4.5,0.2
CC(C)NC(=S)N/N=C/c1cccc(O)c1O,-15.2,-1.2,89.6*,-0.9
SMILES,TEAD-YAP inh,FBW7 act,MITF inh,GPR151 activ
CC(C)(C)c1ccc(NC(=O)Nc2ccccc2[N+](=O)[O-])cc1,62.2*,-0.4,11.0,-1.1
CCn1c(C)c(C)n2c3c(=O)n(CC(C)=O)c(=O)n(C)c3nc12,2.9,-0.1,3.7,-0.9
O=C(Nc1cc(C(F)(F)F)cc(C(F)(F)F)c1)c1ccc([N+](=O)[O-])o1,59.1*,-0.1,-7.0,-0.1
COc1ccc(/C=c2\sc3nc(-c4cccs4)nn3c2=O)cc1OC,-10.5,0.1,-9.9,0.6
CCc1ccc(C(=O)Nc2ccc(C(=O)O)cc2)cc1,57.9*,0.1,9.5,-0.3
COc1ccc(CNc2nccn3c(-c4cccc5ccccc45)cnc23)cc1,-7.8,2.2*,4.0,0.6
CCn1cc(/C=C2/C(=O)NC(=O)N(c3ccc4c(c3)OCO4)C2=O)c2ccccc21,10.6,0.1,12.9,-0.6
Cc1cccc(NS(=O)(=O)c2ccc(NC(=O)c3ccc([N+](=O)[O-])cc3)cc2)c1,34.8*,0.2,-6.8,2.8
COc1ccc(C2C(C#N)=C(N)N(c3ccc(C)cc3)C3=C2C(=O)CC(C)(C)C3)cc1OC (stereo unspecified),54.5*,0.1,-0.4,-1.1
O=C(O)c1ccc(C(=O)O)c(-c2ccccc2)c1,2.9,0.0,8.2,0.3
Cn1c(=O)c2c(SCC(=O)c3ccccc3)nc(-c3ccccc3F)nc2n(C)c1=O,-9.2,0.1,1.5,1.0
CN1C(=O)N(C)C2C1NNC(=S)N2C (stereo unspecified),61.1*,0.0,11.4,-0.5
N=c1nc2n(c3ccccc13)Cc1ccccc1-2,71.2*,0.0,7.3,-1.0
N#C/C(=C\Nc1ccc(Br)cn1)c1nc(-c2ccccc2)cs1,2.0,-0.1,-5.3,-0.2
COCCNCC(=O)Nc1nnc(C)s1,1.5,-0.3,13.9,-0.7
Cc1nc(N)sc1C(=O)N/N=C/c1c(F)cccc1Cl,-10.0,0.2,1.3,-1.6
